SMILES strings stand for the structures. Structures can show the parent of a compound that is named as a salt.
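Also: purified Escherichia coli-expressed rice kinase domain construct.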

For the assay, the system named is T1, LOC_OS04G41100-cb001.
T1 sequence (whole entry): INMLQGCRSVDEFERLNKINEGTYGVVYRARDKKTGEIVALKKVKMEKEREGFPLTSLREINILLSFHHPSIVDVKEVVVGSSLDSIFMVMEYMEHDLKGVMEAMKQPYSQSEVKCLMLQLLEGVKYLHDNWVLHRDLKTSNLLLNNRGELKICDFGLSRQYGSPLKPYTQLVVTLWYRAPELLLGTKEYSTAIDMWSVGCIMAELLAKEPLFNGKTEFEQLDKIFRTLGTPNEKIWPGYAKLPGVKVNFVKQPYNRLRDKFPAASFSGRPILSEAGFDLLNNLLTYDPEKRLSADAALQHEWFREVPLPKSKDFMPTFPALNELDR
As to the kind of experiment: thermal shift delta Tm vs DMSO control; higher = stronger stabilization (binding). To be noted: 12.5 µM; protein concentration 2 µM. In short, it runs like this: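 Thermal shift values come from differential scanning fluorimetry on purified rice kinase domains made in E. coli, with melting temperatures obtained from Boltzmann fits. Samples of 19.5 μl held 2 μM kinase, 100 mM potassium phosphate pH 7.5, 150 mM NaCl, 10% glycerol, 5 × SYPRO Orange and compound in DMSO, and were heated from 25°C to 95°C at 0.05°C/s. Each shift is a triplicate mean relative to the DMSO-only protein sample.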
For the compound `CN1CC(O)C2=C/C(=N/NC(N)=O)C(=O)C=C21` (centres undefined) [Carbazochrome], the “thermal shift delta Tm” value was determined as 0.2 °C.
The result for `Cc1cc(Nc2cc(N3CCN(C)CC3)nc(/C=C/c3ccccc3)n2)n[nH]1` reads 1.86 °C.
The result for `Cc1ccc(NC(=O)Nc2cc(C(F)(F)F)ccc2F)cc1Nc1ccc2c(c1)NC(=O)/C2=C\c1ccc[nH]1` reads 0.8 °C; that for `CO[C@H]1C[C@@H]2CC[C@@H](C)[C@@](O)(O2)C(=O)C(=O)N2CCCC[C@H]2C(=O)O[C@H]([C@H](C)C[C@@H]2CC[C@@H](O)[C@H](OC)C2)CC(=O)[C@H](C)/C=C(\C)[C@@H](O)[C@@H](OC)C(=O)[C@H](C)C[C@H](C)/C=C/C=C/C=C/1C` [Rapamycin (Sirolimus)], 0.69 °C; that for `C[S+]([O-])c1ccc(-c2nc(-c3ccc(F)cc3)c(-c3ccncc3)[nH]2)cc1` (centres undefined), 1.23 °C.
The result for `CO[C@H]1CC[C@H](N2C(=O)CNc3ncc(-c4ccc(C(C)(C)O)nc4)nc32)CC1` reads 0.08 °C.
Turning to `O=C(Nc1ccccc1C(=O)NC1CCCCNC1=O)c1cc2ccccc2s1` (centres undefined), the “thermal shift delta Tm” value came to 0.17 °C.
In the case of `CCN1CCN(Cc2ccc(-c3cc4c(N[C@H](C)c5ccccc5)ncnc4[nH]3)cc2)CC1` it was 0.38 °C; in that of `Cc1cnc(NC(=O)Nc2cc(Br)c(C)cc2OC[C@@H]2CNCCO2)cn1`, 0.37 °C.
The result for `Cc1ccc(NC(=O)c2ccc(CN3CCN(C)CC3)cc2)cc1Nc1nccc(-c2cccnc2)n1` [Imatinib Mesylate (STI571)] reads 0.59 °C.
Take `NC(=O)c1ccc(N(C(N)=O)c2c(F)cccc2F)nc1-c1ccc(F)cc1F`: the “thermal shift delta Tm” value was determined as 0.38 °C.
In the case of `Cc1nc(-c2cn3c(n2)-c2ccc(-c4cnn(C(C)(C)C(N)=O)c4)cc2OCC3)n(C(C)C)n1` [Taselisib (GDC 0032)] it was 0.38 °C; in that of `COc1cc(N2CCC(N(C)C)CC2)ccc1Nc1ncc(Cl)c(Nc2ccccc2P(C)(C)=O)n1`, 0.61 °C; in that of `COc1cc2c(Nc3ccc(NC(=O)c4ccccc4)cc3)ncnc2cc1OCCCN1CCOCC1`, 0.59 °C.
The result for `CNC(=O)c1cc(Oc2ccc(NC(=O)Nc3cc(C(C)(C)C)nn3-c3ccc4ncccc4c3)c(F)c2)ccn1` [Rebastinib (DCC-2036)] reads 5.27 °C.
The result for `CC(C)(CO)n1cc(C(=O)c2cncc(NC(=O)Cc3ccc(Cl)cn3)c2)c2cnc(N)nc21` reads 0.41 °C; that for `CS(=O)(=O)N1CCN(Cc2cc3nc(-c4cccc5[nH]ncc45)nc(N4CCOCC4)c3s2)CC1` [Pictilisib (GDC-0941)], 0.72 °C.
On to `C[C@@H]1COC(Nc2ccc3ncnc(Nc4ccc(OCc5nccs5)c(Cl)c4)c3c2)=N1` [Varlitinib], for which the “thermal shift delta Tm” value was determined as 0.59 °C.
In the case of `COc1cc(Nc2ncc(F)c(Nc3ccc4c(n3)NC(=O)C(C)(C)O4)n2)cc(OC)c1OC` it was 0.74 °C.
The result for `CC(C)n1nc(-c2ccc3oc(N)nc3c2)c2c(N)ncnc21` reads 0.38 °C; that for `Cc1cc(NC(=O)c2cccc(NC(=O)/C=C/CN(C)C)c2)ccc1Nc1nccc(-c2cccnc2)n1`, 0.83 °C; that for `Nc1nccc(Oc2ccc(NC(=O)c3c[nH]cc(-c4ccc(F)cc4)c3=O)cc2F)c1Cl`, 3.39 °C.
The result for `COc1ccc(/C=C/C(=O)C2(C(=O)/C=C/c3ccc(OC)c(OC)c3)CCCCC2)cc1OC` reads 0.5 °C; that for `CC(C)CC(=O)Nc1n[nH]c2c1CN(C(=O)C1CCN(C)CC1)C2(C)C`, 3.27 °C.
